# Bioassay records (PubChem)
# This is a sample that favours compounds with a hit; in the whole collection about 6.8% have one here.
# C diff growth: C. difficile growth inhibitors, primary screen, HTS | 0.25% of 86,000 active | AID 1259249, 2017 | Clostridium difficile clinical isolate growth, OD600, 24 h; active compounds read low | growth activity, negative = inhibition, % at 16 µg/mL (by protocol);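 active = mean growth activity at or below -80% and every replicate also at or below -80%; inconclusive = mean at or below -80% but some replicate above -80%; inactive = mean growth activity above -80%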;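 also: 0% = DMSO wells and -100% = levofloxacin 16 µg/mL wells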
# Pf Dd2 inh: P. falciparum Dd2 growth inhibitors, primary screen, SYBR Green fluorescence, single dose replicates; activity change, % at 10 µM; 72 h; active compounds read low; 2.3% of 94,000 active; in the data active = activity change below about -80%; inconclusive = no clear call, values can overlap the other calls
# T cruzi growth-1: T. cruzi intracellular proliferation inhibitors, primary screen, cell-based, beta-gal Tulahuen parasites, NIH3T3 host, luminescence. T. cruzi beta-gal in NIH3T3, GalScreen luminescence, 90 h. inhibition, % at 8.34 µM. 5.9% of 77,000 active. AID 624255, 2012;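 active = mean inhibition above about 93%, with at least 55% of replicates each passing it, limit read from the data, passing the limit was not always enough; inconclusive = only one of those two conditions holds; inactive = neither condition holds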
# T cruzi growth-2: T. cruzi intracellular proliferation inhibitors, confirmation, cell-based, NIH3T3 host, beta-gal parasite, luminescence, cherry-pick. 72% of 5,600 active. T. cruzi beta-gal in NIH3T3, GalScreen luminescence, 90 h. inhibition, % at 8.35 µM. shares compounds with T cruzi growth-1;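 active = mean replicate inhibition above about 95% and at least 55% of replicates individually reaching it, limit read from the data; inconclusive = only one of the two criteria is met; inactive = neither criterion is met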
# T cruzi growth-3: inhibitors of intracellular T. cruzi replication, confirmation, NIH3T3 host cells, beta-gal parasites, cherry-pick, set 2; shares compounds with T cruzi growth-1; T. cruzi beta-gal in NIH3T3, GalScreen luminescence, 90 h; inhibition, % at 2.09 µM; 21% of 5,600 active; AID 651740, 2012;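 active = mean inhibition above about 95%, with at least 55% of replicates also reaching it, limit read from the data; inconclusive = meets just one of the two conditions; inactive = meets neither condition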;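 also: plate controls were neutral control median for no effect and positive control median for full effect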
# NIH3T3 tox: cytotoxicity in mouse NIH/3T3 fibroblasts, confirmation, cytotoxicity control for T. cruzi proliferation inhibitor project, cell-based, cherry-pick, single point | shares compounds with T cruzi growth-1 | NIH/3T3 viability, CellTiter-Glo ATP luminescence, 90 h | cytotoxicity (signal decrease), % at 8.35 µM | 14% of 5,600 active;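 active = mean signal decrease across replicates above about 35% based on untreated-well scatter, with enough replicates individually passing, limit read from the data; inconclusive = no rule stated though some were filed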;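 also: 0% = median of neutral control wells and 100% = median of positive control wells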
# 3T3 cytotox 2: NIH/3T3 fibroblast cytotoxicity, confirmation, cytotoxicity control, cell-based, cherry-pick, single point, set 2; AID 651744, 2012; NIH/3T3 viability, CellTiter-Glo ATP luminescence, 90 h; inhibition, % at 24.9 µM; 56% of 5,600 active; shares compounds with T cruzi growth-1;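 active = mean loss of cell viability signal at or above a set limit, and enough replicates individually reaching it; inconclusive = meets only the mean limit or only the replicate share; inactive = meets neither condition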;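 also: 0% = median of neutral control wells and 100% = median of positive control wells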
# The depositor's hits bear a star; ? = inconclusive; / = no result shown.
SMILES,C diff growth,Pf Dd2 inh,T cruzi growth-1,T cruzi growth-2,T cruzi growth-3,NIH3T3 tox,3T3 cytotox 2
C[C@@H]1CN([C@@H](C)CO)C(=O)c2cc(NS(=O)(=O)c3ccc(F)cc3)ccc2O[C@H]1CN(C)S(C)(=O)=O,-4.2,20.8,-20.8,/,/,/,/
COCC(=O)N1CCC2(CC1)CN(Cc1cccc(OC)c1)[C@H](CO)c1[nH]c3cc(OC)ccc3c12,1.7,?,/,/,/,/,/
Cc1ccc(S(=O)(=O)N(C)C[C@H]2OCCCC[C@H](C)Oc3ccc(NC(=O)Nc4ccc(C(F)(F)F)cc4)cc3C(=O)N([C@@H](C)CO)C[C@H]2C)cc1,0.7,-66.2,/,/,/,/,/
C[C@@H]1CN([C@H](C)CO)C(=O)Cc2cc(NS(=O)(=O)c3ccc(F)cc3)ccc2O[C@@H]1CN(C)C,-7.1,10.9,-24.8,/,/,/,/
C[C@H]1CN([C@@H](C)CO)C(=O)c2cc(NC(=O)NC3CCCCC3)ccc2O[C@H]1CN(C)Cc1ccc2c(c1)OCO2,-3.8,-2.1,?,104.4*,98.7*,?,41.3*
C[C@@H]1CN([C@H](C)CO)S(=O)(=O)c2ccc(C#CC3CC3)cc2O[C@@H]1CN(C)C(=O)c1ccccc1,7.1,-38.7,?,106.2*,63.3,32.7,51.5*
Cc1ccc(S(=O)(=O)N[C@@H]2CC[C@@H](CC(=O)NCCN3CCCCC3)O[C@H]2CO)cc1,-0.2,5.7,9.7,/,/,/,/
O=C(C[C@@H]1C[C@H]2c3cc(NC(=O)Nc4ccc(C(F)(F)F)cc4)ccc3O[C@H]2[C@H](CO)O1)NCc1cccnc1,1.5,-69.5,-20.6,/,/,/,/
CCN1[C@H](C(=O)NCCc2cn(C)cn2)[C@@H](CO)[C@@H]2Cn3c(ccc(-c4ccc(F)cc4)c3=O)[C@@H]21,3.6,/,-2.8,/,/,/,/
COc1cccc(C(=O)N2C[C@H]3[C@@H](c4ccccc42)[C@@H](CO)N3C(=O)c2cccc(F)c2)c1,9.5,-1.1,-1.6,/,/,/,/
O=C(Nc1ccc2c(c1)[C@H]1C[C@H](CC(=O)N3CCOCC3)O[C@H](CO)[C@H]1O2)C1CCOCC1,/,3.0,17.3,/,/,/,/
Cc1cc(C(=O)Nc2cccc3c2O[C@@H](CN(C)Cc2ccc(C(F)(F)F)cc2)[C@@H](C)CN([C@H](C)CO)C3=O)n(C)n1,2.5,-16.4,94.3,/,/,/,/
O=C(NCC[C@H]1CC[C@H](NC(=O)C2CC2)[C@H](CO)O1)Nc1ccc(C(F)(F)F)cc1,-7.3,8.2,-29.5,/,/,/,/
Cc1noc(C)c1NC(=O)Nc1ccc2c(c1)C(=O)N(C)[C@H]1CC[C@@H](CC(=O)N[C@H]3CCN(Cc4ccccc4)C3)O[C@@H]1CO2,3.5,18.1,104.4*,-22.7,13.5,0.4,-6.7
O=C(C[C@H]1CC[C@@H]2[C@H](COC[C@H](O)CN2Cc2ccc(Oc3ccccc3)cc2)O1)Nc1nccs1,70.6,-31.1,133.1*,103.1*,33.6,1.4,52.3*
COc1ccc(-c2cn(CC[C@H]3CC[C@@H](NC(=O)Nc4ccc(F)cc4)[C@H](CO)O3)nn2)cc1,-2.2,-57.7,/,/,/,/,/
CCCNC(=O)[C@H]1[C@H](CO)[C@H]2Cn3c(ccc(C4=CCCC4)c3=O)[C@H]2N1C(=O)C1CC1,-1.8,6.1,-2.1,/,/,/,/
Cc1ccccc1-c1ccc([C@H]2[C@H](CO)N3CCCCN(S(=O)(=O)c4ccc(F)cc4)C[C@@H]23)cc1,47.3,-12.0,111.9*,99.7*,109.6*,?,103.8*
C[C@H]1CN([C@@H](C)CO)C(=O)c2cc(C#Cc3ccccc3F)cnc2O[C@@H]1CN(C)S(=O)(=O)c1ccccc1,-11.9,-73.2,128.0*,110.2*,78.0,60.5*,47.2*
